Results: PubChem BioAssay (NCI)
Values joined by “and” are separate entries in the source; they are usually repeats but may differ in a detail not shown here. Equal values may be shown once. This is part of a sample that, as a whole, favours compounds with a hit. Of some 83,000 tested, about 20% had one in any assay.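 Activity criterion: percent growth below 10, measured after cells in 96-well plates were exposed to a single compound concentration for 48 hours.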 Values without a mark were called inactive. Active and inactive are the calls of the source.

Each molecule was assayed on MDA-MB-468 breast (assay: NCI-60 one-dose screen, 48 h (100 = growth as untreated, 0 = no growth, -100 = all killed)). Conditions: 10 µM unless noted.

| SMILES | growth |
| --- | --- |
| CN1CCc2cccc3c2C1Cc1ccc(O)c(O)c1-3 (stereo not given) | 0.652% (active) |
| O=C(c1ccccc1)c1ccc(-c2ccc(O)cc2)cc1 | -16.5% (active) |
| C/C(Cc1ccc(Cl)cc1)=C(\c1ccc(OCCN2CCCCCC2)cc1)c1ccc(OC(=O)C2CCCCC2)cc1 | 52.2% |
| NC(=O)CCC(C(=O)O)N1C(=O)c2ccc(O)cc2C1=O (stereo not given) | 109% |
| CCCCNC(=O)Oc1ccc(/C(=C(/C)Cc2ccc(OC)cc2)c2ccc(OCCN3CCCC3)cc2)cc1 | 53.5% |
| [2H]C([2H])([2H])Oc1c(F)cccc1/C=C/C(=O)/C=C(O)/C=C/c1cccc(F)c1OC([2H])([2H])[2H] | 98.3% |
| c1cnc2[nH]cc(-c3csc(-c4cn(CCCN5CCCCC5)c5ccccc45)n3)c2c1 | 70.2% |
| CCOC(=O)C/C(=C\c1ccccc1)C(C)=O | 108% |
| CC(=O)NCC(=O)c1ccc([N+](=O)[O-])cc1 | 117% |
| CCOC(=O)c1ccccc1NC1=C(Cl)C(=O)c2nc(C)ccc2C1=O | 97.3% |
| COc1ccc(/C=N/NC(=O)c2cn(C3CC3)c3c(OC)c(N4CC5CCCNC5C4)c(F)cc3c2=O)cc1 (stereo not given) | 89.4% |
| O=C(/C=C/c1ccc(C(F)(F)F)cc1)c1ccc(Nc2nc(NCCO)nc(NCCO)n2)cc1 | 19.9% |
| Cc1cccc(/C=N/n2c(-c3ccc(Cl)cc3)nc3c(Br)cc(Br)cc3c2=O)c1 | 46.7% |
| CC(=O)O[C@H]1[C@@H]2OC(=O)C(CSc3ccccc3)[C@@H]2C[C@H]2O[C@]2(C)CC/C=C(\C)CCC[C@@H]1C (stereo not given in full) | -10% (active) |
| CN(c1ncccc1CNc1nc(Nc2ccc3c(c2)CC(=O)N3)ncc1C(F)(F)F)S(C)(=O)=O | -44.5% (active) |
| Cc1onc(-c2ccccc2Cl)c1C(=O)Cl | 104% |
| CCCCCCCCCCCCCCCC[N+]1(CC)CCCC1 | -35.7% (active) |
| CC1(C)NCCC[C@]2(C)[C@H]3CC[C@@H]4[C@H]5[C@H](C(=O)/C=C/c6ccccn6)CC[C@]5(CO)CC[C@@]4(C)[C@]3(C)CC[C@@H]12 | 5.83% (active) |
| O=C(O)Cc1cccc(=O)c(O)c1C(=O)O | 105% |
| O=[N+]([O-])c1cc(Cl)c2[nH]c3c(Cl)cc([N+](=O)[O-])cc3c2c1 | -17.9% (active) |

| SMILES | growth |
| --- | --- |
| CCN=C1C=CC(=C(c2ccc(N(C)C)cc2)c2ccc(N(C)C)cc2)c2ccccc21 | -26.8% (active) |
| COc1cc(-c2nn(-c3ccc(NC(=O)Nc4cc(C(F)(F)F)cc(C(F)(F)F)c4)cc3)cc2-c2ccncc2)ccc1Cl | -15.2% (active) |
| CC(=O)Nc1cc(S(=O)(=O)O)cc2cc(S(=O)(=O)O)c(N=Nc3ccccc3)c(O)c12 | 93.5% and 101% |
| CCOC(=O)C(Cc1ccccc1)(C(=O)OCC)C(Br)C(=O)c1ccccc1 (stereo not given) | -9.41% (active) |
| Nc1c(C(=O)c2ccc(Br)cc2)sc2nc3c(cc12)CCCC3 | 79.1% |
| O=C(NCCc1ccccc1)/C(=C\c1ccc(Cl)cc1Cl)NC(=O)c1ccccc1 | 95.1% |
| CC[C@@H]1C(=O)N(C)c2cnc(Nc3ccc(C(=O)NC4CCC(N5CCN(CC6CC6)CC5)CC4)cc3OC)nc2N1C(C)C (stereo not given in full) | -54.1% (active) |
| COc1ccc(-c2nc(SCC(=O)c3ccc(Br)cc3)[nH]c(=O)c2C#N)cc1 | 100% |
| Cc1ncc([N+](=O)[O-])n1CCOc1ccc(C(=O)/C=C/c2ccc(C(F)(F)F)cc2)cc1 | 71.3% |
| C[C@]12CC[C@@H]3c4ccc(O)cc4CC[C@H]3[C@@H]1C[C@H](O)[C@@H]2O | 87.1% |
| COc1cc(C2C(C(=O)OCc3ccccc3)=C(C)NC(C)=C2C(=O)OCc2ccccc2)cc(OC)c1OC | 11.6% |
| CC(=O)Nc1ccc2oc(=O)ccc2c1 | 83% |
| CCCn1cnc2c(c1=N)C(c1ccc(F)cc1)c1sc3c(CC)cccc3c1O2 (stereo not given) | -47.9% (active) |
| CCCOC(=O)N[C@H]1CCc2cc(OC)c(OC)c(OC)c2-c2ccc(SC)c(=O)cc21 | -16.8% (active) |
| Cc1cc(N(CCCNc2ccnc3cc(Cl)ccc23)Cc2ccc3c(c2)OCO3)nc(N2CCCCC2)n1 | -45.2% (active) |
| O=C(Nc1ccc(/C=C2\SC(=O)N(Cc3ccc(OC(F)(F)F)cc3)C2=O)cc1)c1ccc(Cl)c([N+](=O)[O-])c1 | 12.5% |
| O=C(NNC(=S)Nc1ccccc1)c1ccncc1 | 122% |
| C[C@H]1[C@H](C)CC[C@]2(C(=O)OCCOCCOCC[P+](c3ccccc3)(c3ccccc3)c3ccccc3)CC[C@]3(C)C(=CC[C@@H]4[C@@]5(C)CC[C@H](OC(=O)C(Cl)Cl)C(C)(C)[C@@H]5CC[C@]43C)[C@H]12 | -21.5% (active) |
| O=C(NC1CCN(Cc2ccccc2)CC1)c1cc2nc(-c3ccc(Cl)s3)cc(C(F)(F)F)n2n1 | -66.2% (active) |
| Cc1nc(Nc2ccc(NC(=S)Nc3ccccc3)cc2)c2ccccc2n1 | 109% |
